Reference: PubChem BioAssay (NCATS)
Results filed as inconclusive are left out. Calls of active or inactive are those of the source. Calls come from the whole dose curve; as a rule, active = well fitted cell-killing curve with a large enough effect; inconclusive = small, poorly fitted or top-dose-only effect, or effect the other way; inactive = flat fitted curve, though single readings scatter.

Columns and labels:
Experiment in all cases: Primary qHTS to identify gynecologic anti-cancer compounds using libraries of approved drugs and bioactive compounds (AID 1345084); note: nearly all actives have a fitted effect of over 55% in size
C33A = settings: Gynecologic cancer cell panel viability, ATPlite luminescence, 48 h; series mostly up to 57.5 µM
Summary of the method: (§1)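 Cells, 1,000 per well, plated 16 h, then exposed 48 h at 37 C to compounds. Viability by ATPlite luminescence after 15 min at room temperature.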

CAOV3 = settings: Gynecologic cancer cell panel viability, ATPlite luminescence, 48 h; series mostly up to 57.5 µM
Summary of the method: as §1

CASKI = settings: Gynecologic cancer cell panel viability, ATPlite luminescence, 48 h; series mostly up to 57.5 µM
Summary of the method: as §1

Es-2 = settings: Gynecologic cancer cell panel viability, ATPlite luminescence, 48 h; series mostly up to 57.5 µM
Summary of the method: as §1

HeLa = settings: Gynecologic cancer cell panel viability, ATPlite luminescence, 48 h; series mostly up to 57.5 µM
Summary of the method: as §1

Hek293T = settings: Gynecologic cancer cell panel viability, ATPlite luminescence, 48 h, control line for the selectivity index; series mostly up to 57.5 µM
Summary of the method: as §1

JEG-3 = settings: Gynecologic cancer cell panel viability, ATPlite luminescence, 48 h; series mostly up to 57.5 µM
Summary of the method: as §1

OV90 = settings: Gynecologic cancer cell panel viability, ATPlite luminescence, 48 h; series mostly up to 57.5 µM
Summary of the method: as §1

PA-1 = settings: Gynecologic cancer cell panel viability, ATPlite luminescence, 48 h; series mostly up to 57.5 µM
Summary of the method: as §1

SKOV3 = settings: Gynecologic cancer cell panel viability, ATPlite luminescence, 48 h; series mostly up to 57.5 µM
Summary of the method: as §1

Tov-21-G = settings: Gynecologic cancer cell panel viability, ATPlite luminescence, 48 h; series mostly up to 57.5 µM
Summary of the method: as §1

Tov112D = settings: Gynecologic cancer cell panel viability, ATPlite luminescence, 48 h; series mostly up to 57.5 µM
Summary of the method: as §1
% is set by controls: 0 for no effect and ±100 for the full control effect.

COc1c2cc(c(O)c1OC)-c1cc(ccc1O)CCC(O)CCCC2 (stereo unspecified)
inactive: Potency (C33A) | Potency (CAOV3) | Potency (CASKI) | Potency (Es-2) | Potency (HeLa) | Potency (Hek293T) | Potency (JEG-3) | Potency (OV90) | Potency (PA-1) | Potency (SKOV3) | Potency (Tov-21-G) | Potency (Tov112D)

C/C=C/C=C/[C@@H]1O[C@](O)([C@H](CC)C(=O)NC/C=C/C=C(\C)[C@@H](OC)[C@@H](C)C2OC(/C=C/C=C/C=C(\C)C(=O)c3c(O)cc[nH]c3=O)[C@H](O)[C@@H]2O)[C@H](O)[C@H](O)C1(C)C (stereo partly specified)
inactive: Potency (C33A) | Potency (CAOV3) | Potency (CASKI) | Potency (Es-2) | Potency (HeLa) | Potency (Hek293T) | Potency (JEG-3) | Potency (OV90) | Potency (PA-1) | Potency (SKOV3) | Potency (Tov-21-G) | Potency (Tov112D)

CC1(O)CCCC2(C)C1CCC13CC(CO)C(CCC12)C3 (stereo unspecified)
inactive: Potency (C33A) | Potency (CAOV3) | Potency (CASKI) | Potency (Es-2) | Potency (HeLa) | Potency (Hek293T) | Potency (JEG-3) | Potency (OV90) | Potency (PA-1) | Potency (SKOV3) | Potency (Tov-21-G) | Potency (Tov112D)

CC(=O)OCC1(O)CCC2C(COC3OC(CO)C(O)C(O)C3OC(=O)/C=C/c3ccc(O)cc3)=COC(OC(=O)CC(C)C)C21 (stereo unspecified)
inactive: Potency (C33A) | Potency (CAOV3) | Potency (CASKI) | Potency (Es-2) | Potency (HeLa) | Potency (Hek293T) | Potency (JEG-3) | Potency (OV90) | Potency (PA-1) | Potency (SKOV3) | Potency (Tov-21-G) | Potency (Tov112D)

Clc1cc2c(NC3CCCC3)nnc(-c3ccncc3)c2cc1Cl
inactive: Potency (C33A) | Potency (CAOV3) | Potency (CASKI) | Potency (Es-2) | Potency (HeLa) | Potency (Hek293T) | Potency (JEG-3) | Potency (OV90) | Potency (PA-1) | Potency (Tov-21-G) | Potency (Tov112D)

COc1cc2ncnc(Nc3ccc(O)cc3)c2cc1OC
inactive: Potency (C33A) | Potency (CAOV3) | Potency (CASKI) | Potency (Es-2) | Potency (HeLa) | Potency (Hek293T) | Potency (JEG-3) | Potency (OV90) | Potency (PA-1) | Potency (SKOV3) | Potency (Tov112D)

CC[C@H]1OC(=O)[C@](C)(F)C(=O)[C@H](C)[C@@H](O[C@@H]2O[C@H](C)C[C@H](N(C)C)[C@H]2O)[C@](C)(OC)C[C@@H](C)C(=O)[C@@H](C)[C@H]2N(CCCCn3cc(-c4cccc(N)c4)nn3)C(=O)O[C@]12C
inactive: Potency (C33A) | Potency (CAOV3) | Potency (CASKI) | Potency (Es-2) | Potency (HeLa) | Potency (Hek293T) | Potency (JEG-3) | Potency (OV90) | Potency (PA-1) | Potency (SKOV3) | Potency (Tov112D)

COc1cc(/C=C/C(=O)OC[C@H]2O[C@@](CO)(O[C@H]3O[C@H](CO)[C@@H](O)[C@H](O)[C@H]3O)[C@@H](OC(=O)/C=C/c3ccc(O)c(OC)c3)[C@@H]2O)ccc1O
inactive: Potency (C33A) | Potency (CAOV3) | Potency (CASKI) | Potency (Es-2) | Potency (HeLa) | Potency (Hek293T) | Potency (JEG-3) | Potency (OV90) | Potency (PA-1) | Potency (SKOV3) | Potency (Tov-21-G) | Potency (Tov112D)

CCc1ccc(Cc2ccc3c(c2)[C@]2(OC3)O[C@H](CO)[C@@H](O)[C@H](O)[C@H]2O)cc1
inactive: Potency (C33A) | Potency (CAOV3) | Potency (CASKI) | Potency (Es-2) | Potency (HeLa) | Potency (Hek293T) | Potency (JEG-3) | Potency (OV90) | Potency (PA-1) | Potency (SKOV3) | Potency (Tov-21-G) | Potency (Tov112D)

OCC(CO[C@@H]1O[C@H](CO)[C@@H](O)[C@H](O)[C@H]1O)c1ccc2c(c1)OCO2 (stereo partly specified)
inactive: Potency (C33A) | Potency (CAOV3) | Potency (CASKI) | Potency (Es-2) | Potency (HeLa) | Potency (Hek293T) | Potency (JEG-3) | Potency (OV90) | Potency (PA-1) | Potency (Tov-21-G) | Potency (Tov112D)

CS(=O)(=O)c1ccc([C@H](CC2CCCC2)C(=O)Nc2nccs2)cc1
inactive: Potency (C33A) | Potency (CAOV3) | Potency (CASKI) | Potency (Es-2) | Potency (HeLa) | Potency (Hek293T) | Potency (JEG-3) | Potency (OV90) | Potency (PA-1) | Potency (Tov-21-G) | Potency (Tov112D)

C[C@@H]1C(=O)OC[C@H]2C(C(=O)O)=C[C@@H]3CC(C)(C)C[C@]312
inactive: Potency (C33A) | Potency (CAOV3) | Potency (CASKI) | Potency (Es-2) | Potency (HeLa) | Potency (Hek293T) | Potency (JEG-3) | Potency (OV90) | Potency (PA-1) | Potency (SKOV3) | Potency (Tov112D)

CC1(C(=O)O)CCCC2(C)C3CCC4CC3(CCC12)CC4=O (stereo unspecified)
inactive: Potency (C33A) | Potency (CAOV3) | Potency (CASKI) | Potency (Es-2) | Potency (HeLa) | Potency (Hek293T) | Potency (JEG-3) | Potency (OV90) | Potency (PA-1) | Potency (SKOV3) | Potency (Tov-21-G) | Potency (Tov112D)

C[C@@H]1O[C@@H](O[C@H]2[C@H](O)[C@@H](C(=O)O)O[C@@H](O[C@H]3CC[C@@]4(C)C(CC[C@]5(C)C4CC=C4C6CC(C)(C)CC[C@]6(C(=O)O)CC[C@]45C)C3(C)C)[C@@H]2O[C@@H]2OC[C@@H](O)[C@H](O)[C@H]2O)[C@H](O)[C@H](O)[C@H]1O (stereo partly specified)
inactive: activity change, negative = cytotoxicity (C33A) 12.7% [at 11.6 µM] | activity change, negative = cytotoxicity (CAOV3) -1.86% [at 11.6 µM] | activity change, negative = cytotoxicity (CASKI) -0.197% [at 11.6 µM] | activity change, negative = cytotoxicity (Es-2) -1.84% [at 11.6 µM] | activity change, negative = cytotoxicity (HeLa) 10.5% [at 11.6 µM] | activity change, negative = cytotoxicity (Hek293T) 5.25% [at 11.6 µM] | activity change, negative = cytotoxicity (JEG-3) 3.19% [at 11.6 µM] | activity change, negative = cytotoxicity (OV90) 2.8% [at 11.6 µM] | activity change, negative = cytotoxicity (PA-1) 4.01% [at 11.6 µM] | activity change, negative = cytotoxicity (SKOV3) -0.245% [at 11.6 µM] | activity change, negative = cytotoxicity (Tov-21-G) 13.2% [at 11.6 µM] | activity change, negative = cytotoxicity (Tov112D) 4.42% [at 11.6 µM]

O=C(O)Cc1cn(C2OCC(O)C(O)C2O[C@@H]2O[C@H](CO)[C@@H](O)[C@H](O)[C@H]2O)c2ccccc12 (stereo partly specified)
inactive: Potency (C33A) | Potency (CAOV3) | Potency (CASKI) | Potency (Es-2) | Potency (HeLa) | Potency (Hek293T) | Potency (JEG-3) | Potency (OV90) | Potency (PA-1) | Potency (SKOV3) | Potency (Tov-21-G) | Potency (Tov112D)

C=C1C(=O)OC2CC3(C)C(CC12)C(C)=CC(O)C3OC(C)=O (stereo unspecified)
inactive: Potency (C33A) | Potency (CAOV3) | Potency (CASKI) | Potency (Es-2) | Potency (HeLa) | Potency (Hek293T) | Potency (JEG-3) | Potency (OV90) | Potency (PA-1) | Potency (SKOV3) | Potency (Tov-21-G) | Potency (Tov112D)
